About 83,000 compounds went through this panel and 20% of them were active in at least one assay; those are over-represented in the sample as a whole.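 Plates (96-well) were seeded with cells, treated with compound at one concentration, and incubated for 48 hours before percent growth was determined.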 A number with no mark means an inactive call. Activity calls are given as the source filed them. The calls were made as follows: active = growth percent below 10; inactive = the rest.

The test deals with HL-60(TB) leukemia. In words: NCI-60 one-dose screen, 48 h (100 = growth as untreated, 0 = no growth, -100 = all killed). Conditions: 10 µM unless noted.
Consider `CCCCCCCC(=O)SCC/C=C/[C@@H]1CC(=O)NCc2cccc(n2)C2=N[C@@](C)(CS2)C(=O)N[C@@H](C(C)C)C(=O)N1`, for which the growth is 24.7%.
Regarding `COc1cc(C2C=C(c3ccc(Cl)c(Cl)c3)N=C3SC(C)=CN32)cc(OC)c1OC` (stereo unspecified), the growth is 61.6%.
`O=C(NCC(c1ccsc1)N1CCCCCC1)c1ccc(C(F)(F)F)cc1` (stereo unspecified): the growth is 97.5%.
With `COc1cccc(C(=O)Nc2cccc(NC(=O)c3ccccn3)c2)c1`, the growth is 87.8%.
On to `O=c1c2c3c(sc2n2c(CCl)nnc2n1Cc1ccccc1)CCCC3`, for which the growth was -59.8% (active).
Consider `CC(C)(C)c1cc(Br)cc(C(C)(C)C)c1O`, for which the growth was 94.1%.
In the case of `COc1ccc2c(c1)N(CCO)C1=C(C(=O)OC1)C2c1cc(OC)c(OC)c(OC)c1` (stereo unspecified), the growth is -16.7% (active).
The figure for `O=S(=O)(OCCOS(=O)(=O)c1ccccc1)c1ccccc1` is 92.5%.
As to `CCOC(=O)c1cn2ncnc(Oc3ccc(NC(=O)NCCN4CCN(C)CC4)c(Cl)c3)c2c1C`, the growth was 96.9%.
As for `Cc1cc(NCCN(C(C)C)C(C)C)nc(/N=C(\N)Nc2ccc(Cl)c(C(F)(F)F)c2)n1`, the growth was -87.9% (active).
The figure for `N#C/C(=C\c1ccc(-c2cccc(Cl)c2)o1)C(=O)Nc1ncc(Cc2ccc(Cl)cc2)s1` is 83.9%; for `CCOC(=O)C1=C(CC(O)c2ccc(OC)cc2OC)NC(=O)NC1c1ccccc1` (stereo unspecified) it is -33.9% (active).
Under `O=C(O)CCCn1c(SCc2c(Cl)cccc2Cl)nc2ccsc2c1=O` stands -4.86% (active); under `O=C1CC(c2cccc(F)c2)c2c(n[nH]c2-c2ccc(Cl)cc2)N1` (stereo unspecified), 97.3%.
Consider `Nc1cc(-c2ccncc2)c[nH]c1=O`, for which the growth was 87.6%.
`COc1cc2c(c(OC)c1OC)-c1ccc(NNC(=S)N(Cc3cccc(C[N+](Cc4cccc(CNC56CC7CC(CC(C7)C5)C6)c4)(Cc4cccc(CNC56CC7CC(CC(C7)C5)C6)c4)Cc4cccc(CN(C(=S)NNc5ccc6c(cc5=O)[C@@H](NC(C)=O)CCc5cc(OC)c(OC)c(OC)c5-6)C56CC7CC(CC(C7)C5)C6)c4)c3)C34CC5CC(CC(C5)C3)C4)c(=O)cc1[C@@H](NC(C)=O)CC2` (stereo partly specified): the growth is -63.4% (active).
In the case of `Cc1ccc(/C=C/c2c(C(=O)/C=C/c3ccccc3)c(C)nc3ccccc23)cc1`, the growth is 14.8%.
As for `CCCCC(=O)N(c1ccc(Nc2c3ccccc3nc3cc([N+](=O)[O-])ccc23)cc1)S(C)(=O)=O`, the growth is 68.3%.
`COc1cc2nc3cc([N+](=O)[O-])ccc3c(NCCCNCCO)c2cc1OC`: the growth is -25.3% (active).
Consider `C/C(=N\NC(=O)CC#N)c1cc2cc(Cl)ccc2o1`, for which the growth is 99.4%.
For `CCN(CC)c1ccc(C(=O)c2ccc(N(CC)CC)cc2)cc1`, the growth was 9.59% (active).
Turning to `COc1cc(/C=C/C(=O)c2c(C)oc3nc[nH]c(=O)c23)cc(OC)c1OC`, the growth is 65.9%.
With `COc1ccc2c(c1)c(-c1nc(-c3c[nH]c4c(Cl)nccc34)cs1)cn2C`, the growth was 108%.
Turning to `COc1ccc(C(=O)COc2ccc(/C=C3\Oc4ccc(Cl)cc4C3=O)cc2)cc1`, the growth is 16.5%.
`CCCCCCCCN(CCCCCCCC)CC(O)c1ccc(Cl)c(C)c1Cl` (stereo unspecified): the growth is 106%.
As to `COc1ccc(/C=c2\c(=O)n(-c3ccccc3)c3nn4c(n23)=NNC42CCCCC2)cc1`, the growth is 110%.
